From PubChem BioAssay
WNV protease inh = blocks West Nile virus NS2B-NS3 protease activity; 65,000 tested, 0.18% active; P06935; WNV NS2B-NS3 protease, fluorogenic substrate Ex360/Em465; hits give low values; z-score (concentration not given with the values); in the data active = z-score below about -3
Target sequence (P06935 1371-1501 limits assumed): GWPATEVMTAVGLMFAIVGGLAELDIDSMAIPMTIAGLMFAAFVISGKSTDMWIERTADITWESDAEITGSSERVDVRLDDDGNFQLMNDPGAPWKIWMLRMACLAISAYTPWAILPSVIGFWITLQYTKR
Target sequence (P06935 1502-1679 limits assumed): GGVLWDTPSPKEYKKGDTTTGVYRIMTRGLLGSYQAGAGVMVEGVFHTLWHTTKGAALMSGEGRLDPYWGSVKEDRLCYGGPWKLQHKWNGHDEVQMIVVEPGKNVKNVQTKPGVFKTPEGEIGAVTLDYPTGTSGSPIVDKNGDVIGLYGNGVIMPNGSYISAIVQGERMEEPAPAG
CD11b adhes inh = CD11b/CD18-fibrinogen binding inhibition | P05107+P11215 | K562 CD11b/CD18 adhesion to fibrinogen, ATPlite luminescence; Mn2+ added to activate the integrin | inhibition, % at 10 µM | 93,000 tested, 0.54% active | AID 1497;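 active = primary inhibition of 50% or more at 10 µM, then 40% or more on retest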
CD11b adhes enh = enhancers of human CD11b/CD18 binding to fibrinogen; K562 CD11b/CD18 adhesion to fibrinogen, ATPlite luminescence; activation, % at 10 µM; 93,000 tested, 0.07% active; AID 1499;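 active = 10 µM primary screen giving 50% or more activity, confirmed by 40% or more on retest at that dose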
Numbers without * were called inactive; nt = no result shown. Sampled rows, rich in hits. Any-hit rate of the full collection: about 0.6%.

SMILES | WNV protease inh | CD11b adhes inh | CD11b adhes enh
O=C(c1cc(-c2ccncc2)nc2ccccc12)N1CCN(c2ccc(N3CCOCC3)nn2)CC1 | -0.44 | 6 | 0
O=C1c2sc3nc4ccccc4n3c2C(=O)N1c1ccccc1Cl | 1.8 | 2 | -3
O=C(COC(=O)CCc1c[nH]c2ccccc12)NC(c1ccccc1)c1ccccc1 | nt | 14 | 4
CCCSc1nsc(NC(=O)C(c2ccccc2)c2ccccc2)n1 | nt | 98* | -7
Cc1ccc(C(C#N)c2ccc(C(=O)c3ccc(F)cc3)cc2)cc1 (configuration not stated) | nt | 95 | -6
CCn1cc(C(=O)Nc2cccc(C(=O)OC)c2)c(=O)c2ccc(C)nc21 | -6.2* | 9 | 14
Cc1nnc(SCC(=O)OC2CC(C)CCC2C(C)C)[nH]c1=O (configuration not stated) | nt | -6 | 0
CCN1C=CC(=C2C(=O)c3ccccc3C2=O)C=C1 | -0.46 | nt | nt
O=C1CC(N2CCOCC2)C(=O)N1Cc1ccc(N2CCCC2=O)cc1 (configuration not stated) | -3.2* | -1 | 0
CCc1ccc(-c2cc(C(=O)Nn3cnnc3)c3ccccc3n2)cc1 | nt | 78* | -7
Cc1ccc(C(=O)Nc2nc(=O)n(C(=O)CC(C)C)s2)cc1 | nt | 70 | -9
COc1ccc2nc(C)c(C(=O)OCCN(C)C)cc2c1 | 0.68 | -7 | -1
CCOc1ccc(C(c2c(C)[nH][nH]c2=O)c2c(C)[nH][nH]c2=O)cc1OC | nt | 5 | -3
CC(=O)Nc1ccc(NCN2C(=O)[C@@H]3[C@H]4CC[C@H](C4)[C@@H]3C2=O)cc1 | nt | 1 | 0
COc1ccc(CNC(=O)COC(=O)Cc2ccc(Cl)cc2Cl)cc1 | nt | 12 | 0
Cc1ccc(OCC(=O)Nn2c(C)nc3ccccc3c2=O)c(C(C)C)c1 | nt | 11 | -4
CCc1ccccc1N(C(=O)CCC(=O)Nc1cc(C)on1)C(C(=O)NC1CCCC1)c1ccco1 (configuration not stated) | 0.08 | -9 | 1
Cc1[nH]n(-c2cccc3ccccc23)c(=O)c1/C=N/c1sc2c(c1C#N)CCC2 | nt | 100* | -13
COc1ccc(C(=O)CSc2nnc(-c3ccccc3)o2)cc1 | 1.1 | 1 | -3
Cc1nn(-c2ccccc2)c(Cl)c1/C=C1\SC(=S)NC1=O | nt | 101* | -10
COc1cccc(OCCN2CCN(c3ncnc4c3cnn4-c3ccccc3)CC2)c1 | -0.89 | 14 | -2
CSc1ccc(CN(C)CC(=O)Nc2cccc(Br)c2)cc1 | nt | 56 | 2
COc1ccc(-c2cn3c(C)c(C(=O)N4CCCc5ccccc54)sc3n2)cc1 | -1.1 | nt | nt
COc1cccc(-c2nnc(SCC3CNC(=O)O3)n2-c2ccc(Cl)cc2)c1 (configuration not stated) | nt | -17 | -1
CCOc1ccc(C2CC(c3cccc(OC)c3OC)n3nnnc3N2)cc1Cl (configuration not stated) | 1.6 | -1 | 10
SMILES | WNV protease inh | CD11b adhes inh | CD11b adhes enh
CCOc1ccc(S(=O)(=O)NCc2ccncc2)cc1 | nt | 98* | -7
CC1CC(C)CN(c2nc3c(c(=O)[nH]c(=O)n3C)n2CCSc2nc3ccccc3o2)C1 (configuration not stated) | -0.84 | nt | nt
O=C1N/C(=N/Nc2ccccc2)S/C1=C\c1ccccc1 | nt | 79* | -12
Clc1cccc(/C(Cc2nc3ccccc3[nH]2)=N\Nc2ccccc2)c1 | nt | 69 | -2
COc1ccc(-c2nnc(CSc3nc4ccccc4c(=O)n3CC3CCCO3)o2)cc1OC (configuration not stated) | -0.18 | nt | nt
CCCN1C=CC(=C2C(=O)c3ccccc3C2=O)C=C1 | -0.43 | 95* | -10
CCCC(C)C1C(C#N)=C(N)Oc2cc(C)oc(=O)c21 (configuration not stated) | 0.87 | nt | nt
CN1c2ccccc2C(O)=C(C(=S)Nc2ccccc2)S1(=O)=O | nt | 7 | -3
CCOC(=O)c1cccc(-n2c(-c3ccc(OC)cc3)nc3nc4ccccc4nc32)c1 | nt | 3 | 82
CCOC(=O)c1ccccc1NC(=O)Cn1c(=O)n(Cc2ccccc2)c(=O)c2c(C)c(C)sc21 | nt | -18 | 0
COc1ccc(OC)c(C(O)c2coc3ccc(O)c(CN4CCOCC4)c23)c1 (configuration not stated) | 1.2 | 0 | -6
O=C(NCC1CCCO1)c1sc(=S)n2c1[nH]c(=O)c1ccc(C(=O)N3CCCCC3)cc12 (configuration not stated) | -1.2 | 7 | -1
Cc1c(N/N=C(\C#N)C(=O)c2ccccc2)c(=O)n(-c2ccccc2)n1C | nt | 14 | 1
CCN1CCN(C(=O)C2c3cc(OC)c(OC)cc3C(=O)N3CCc4ccccc4C23)CC1 (configuration not stated) | -3.2* | nt | nt
COc1nccnc1NS(=O)(=O)c1ccc(NS(=O)(=O)c2ccc(NC(C)=O)cc2)cc1 | nt | 68* | -2
N#C/C(=N\Nc1ccccc1Cl)C(=O)c1ccccc1 | nt | 104* | -11
Fc1ccc(Cn2ccc(-c3cnc(-c4ccccc4)s3)n2)cc1 | nt | 56* | -4
CCN(CC(=O)NC(C)(C)C)C(=O)CCl | nt | -3 | 2
O=C1C2C(C(=O)N1Cc1cccnc1)C1C=CC2C12CC2 (configuration not stated) | -0.1 | 9 | 2
CC(C)n1c(-c2ccc(N(C)C)cc2)nc2ccccc21 | 0.47 | 27 | -1
COc1ccc(C(=O)Nc2sc(C)c(C)c2CN2CC(C)OC(C)C2)cc1 (configuration not stated) | nt | -5 | 0
O=C(Nc1nnc(CC(=O)N2CCCC2)s1)c1cnccn1 | -1.2 | nt | nt
Cc1nc2c(C(=O)NCCc3ccccc3)c[nH]n2c(=O)c1Cl | 1.8 | -3 | -3
COc1ccc(/C=N/Nc2nncc3ccccc23)cc1 | nt | 95* | -10
COc1ccc2oc(=Nc3ccccc3)c(-c3nc4ccccc4[nH]3)cc2c1 | nt | 15 | 8
SMILES | WNV protease inh | CD11b adhes inh | CD11b adhes enh
N#CC1=C(N)NC(SCC(=O)Nc2ccc(Br)cc2)=C(C#N)C12CCCCC2 | nt | 83* | -9
CN(C)c1ccc(-c2nc3ccccc3n2C)cc1 | -0.67 | 78* | -8
CCCCCc1ccc(CC(=O)Nn2c(C)nc3ccccc3c2=O)cc1 | nt | 88* | -3
CCC(C)(c1nnnn1-c1c(C)cccc1C)N(N=O)c1ccccc1Cl (configuration not stated) | nt | 23 | 1
O=C(Nc1nnc(C(F)(F)F)s1)C1COc2ccccc2O1 (configuration not stated) | nt | 84* | -5
Cc1ccc(S(=O)(=O)n2nc(OC(=O)c3c(-c4ccccc4Cl)noc3C)cc2N)cc1 | -1 | 16 | 1
CC(=O)Nc1nonc1NC(C)=O | 1.4 | 7 | -5
CCn1c(=O)cc(SCC(=O)Nc2ccccc2N2CCN(C)CC2)c2ccccc21 | -0.95 | nt | nt
COc1cc(CN(C)Cc2ccccc2)cc(OC)c1O | nt | 87* | -10
CCOC(=O)COc1ccc(S(=O)(=O)NCc2ccncc2)cc1 | 1.5 | 80 | -9
CC(C)OC(=O)c1ccc(NC(=O)C2C3CC4OC(=O)C2C4C3)cc1 (configuration not stated) | 1.5 | nt | nt
CC(C)(C)c1ccc(OCCNC(=O)c2ncn[nH]2)cc1 | nt | -27 | -3
COc1ccc(S(=O)(=O)n2nc(OC(=O)c3ccco3)cc2N)cc1 | -7.7* | nt | nt
O=C(Cn1c2ccccc2c(=O)c2ccccc21)N/N=C/c1cc([N+](=O)[O-])ccc1N1CCCCCC1 | nt | -9 | 107*
CCCCN(CCCC)CCNC(=O)Cc1nc2c(c(=O)[nH]c(=O)n2C)n1C | 1.2 | 5 | 0
CCOC(=O)c1sc2nc(CN3CCN(c4cccc(C(F)(F)F)c4)CC3)[nH]c(=O)c2c1C | nt | -34 | 1
COc1ccc(S(=O)(=O)n2nc(OC(=O)c3ccccc3)cc2N)cc1 | -6.4* | 2 | -1
COC(=O)N/N=C\c1c(C)nn(-c2ccccc2)c1Cl | nt | 4 | 2
Cc1ccc2nc(SCC(=O)NNC(=O)c3ccccc3)[nH]c2c1 | nt | -3 | 4
CCC(Oc1ccccc1)C(=O)Nc1nnc(C)s1 (configuration not stated) | 2.2 | -1 | -8
Cc1cc(OC(=O)c2ccccc2)n(CCC#N)n1 | -11* | -5 | -2
COc1ccc(O)c(C(=O)c2cnc3onc(C)c3c2)c1 | 0.25 | 3 | -6
